The record followed here is PubChem BioAssay (NCI).

This is part of a sample that, as a whole, favours compounds with a hit. Of some 83,000 tested, about 20% had one in any assay.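 Negative percent growth values reflect cell death: -40 means 40% of the cells present at the start died, and -100 means all died.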 Values without a mark were called inactive. The source made the active and inactive calls. How the source made its calls: active means growth percent below 10; inactive means the rest.

This assay concerns NCI-H23 lung. In words: NCI-60 one-dose screen, 48 h (100 = growth as untreated, 0 = no growth, -100 = all killed). Conditions: 10 µM.
For `Cc1ccc(CSc2nc(-c3ccc(F)cc3)c(C#N)c(=O)[nH]2)cc1`, the growth was 103%.

Consider `CCCn1c(O)c(N=Nc2nc(-c3cc4ccccc4oc3=O)cs2)c2cc(Br)ccc21`, for which the growth was 94.8%. With `CN1CCN(Cc2ccc(NC(=O)c3cncc(C#Cc4cnc5ccc(N[C@@H]6CCOC6)nn45)c3)cc2C(F)(F)F)CC1` the figure was -81.3% (active); with `c1ccc(C(=C(c2ccc(OCCN3CCCCC3)cc2)c2ccc(OCCN3CCCCC3)cc2)C2CCCC2)cc1`, -81% (active); with `Cc1ccc(-c2cc(C(=O)N=Nc3c(O)[nH]c4ccccc34)c3ccccc3n2)cc1`, 31.8%. With `N#Cc1c(NC(=O)c2ccc(C(F)(F)F)cc2)sc2c1CCC(=O)C2` the figure was -56.9% (active); with `CCOC(=O)C1NN(c2ccc(S(N)(=O)=O)cc2)c2nc3nc(-c4cccs4)cc(-c4cccs4)c3c(=O)n21` (stereo not drawn), 96.6%. The result for `Cc1ccc(-c2cc(C(=O)N=Nc3c(O)[nH]c4ccc(Br)cc34)c3ccccc3n2)cc1` reads 51.2%; that for `CC1(c2ccccc2)NC(=O)N(CC(=O)Nc2ccc(C(=O)/C=C/c3ccc(Cl)cc3)cc2)C1=O` (stereo not drawn), 18.6%; that for `O=C(N/N=C/c1ccc(-c2cccc([N+](=O)[O-])c2)o1)c1[nH]c2ccc(Br)cc2c1-c1ccccc1`, 17.6%.

Consider `CN(C)c1ccc(/C=C/c2nc3ccccc3c(=O)n2CC(=O)Nc2ccc(Cl)cc2)cc1`, for which the growth was 67.2%. The result for `CCCSc1nc(NC2CC2)c(C#N)c(-c2ccc(OC)cc2)n1` reads 96.4%. With `C=C1CCC2C3(C)COC(c4c(F)cccc4F)OC3CCC2(C)C1CC(O)C1=CCOC1=O` (stereo not drawn) the figure was 83.5%.
